Nine molecules from PubChem BioAssay (Tox21) can be followed below.

Assay [1] can be described thus: qHTS assay to identify small molecule agonists of the estrogen receptor alpha (ER-alpha) signaling pathway in the presence of an antagonist - cell viability counter screen (AID 1259386).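 Note: cells exposed to compounds for 22 h at 37 °C before the viability read; nearly all actives have a fitted effect of over 30% in size.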 Note: potency is the fitted concentration of half-maximal effect. The procedure, abridged:
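VM7Luc4E2, stripped-serum pre-culture 5 d; 24hr plating; +ICI-182,780 10.0nM final; cpds 15 conc, 22hr, 37C/5% CO2; CellTiter-Fluor added at 21hr, fluorescence 1hr later.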

Assay [2] has as its target Progesterone receptor (Homo sapiens) (UniProt P06401). The assay is described as follows: qHTS assay to identify small molecule agonists of the progesterone receptor (PR) signaling pathway (AID 1346784; calls by dose curve; note: nearly all actives have a fitted effect of over 30% in size). The procedure, abridged: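 Compounds were tested for PR agonism in HEK 293T cells bearing a beta-lactamase gene under UAS control. Treatment lasted 16 hr at 37C; signal came from fluorescence of a FRET substrate.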

For assay [3] the target is unchanged. The assay is described as follows: qHTS assay to identify small molecule antagonists of the progesterone receptor (PR) signaling pathway (AID 1346795; active = well fitted inhibition curve with a large enough effect in the signal ratio in the repeat runs, not every such curve was filed as active; the % refers to the signal ratio). In short, it runs like this: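 In HEK293T cells bearing the PR-UAS-bla reporter, compound effects on promegestone-driven (1 nM) beta-lactamase expression are assessed after 16 hr using a fluorescent FRET substrate incubated 2 hr at room temperature.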

A short description of assay [4]: qHTS assay to identify small molecule antagonists of the progesterone receptor (PR) signaling pathway - cell viability counter screen (AID 1346798). Note: nearly all actives have a fitted effect of over 50% in size. Note: potency is the fitted concentration of half-maximal effect. In short, it runs like this:
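Following a 4 hr attachment, PR-UAS-bla HEK293T cells in charcoal-stripped FBS medium were exposed to compounds with R5020 for 16 hr; CellTiter-Glo was added and luminescence read after 30 min at room temperature.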

The nature of assay [5]: qHTS assay to identify small molecule agonists of the progesterone receptor (PR) signaling pathway - cell viability counter screen (AID 1346799; calls by dose curve; note: nearly all actives have a fitted effect of over 45% in size; note: potency is the fitted concentration of half-maximal effect). The procedure, abridged: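 Here, 3,000 PR-UAS-bla HEK293T cells per well were treated with compounds for 16 hr after a 6 hr preincubation at 37C and 5% CO2; cell viability is the CellTiter-Glo luminescence signal.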
Assay [6] can be described thus: qHTS assay to identify small molecule agonists of the TGF-beta/Smad signaling pathway (AID 1346859; active = well fitted activation curve with a large enough effect in the signal ratio in the repeat runs, not every such curve was filed as active; the % refers to the signal ratio; note: series mostly up to about 77 µM). The procedure, abridged:
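Each well held 4,000 SBE-bla HEK 293T cells incubated overnight before compound addition; 5 hr later the cleavable FRET substrate went on for 2 hr at room temperature, and fluorescence was read at two emissions.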

For assay [7], the target named is Thyrotropin-releasing hormone receptor (Homo sapiens) (UniProt P34981). Description: qHTS assay to identify small molecule antagonists of the thyrotropin-releasing hormone receptor (TRHR) signaling pathway (AID 1346877; active = well fitted inhibition curve with a large enough effect in the repeat runs, not every such curve was filed as active; note: series mostly up to about 51 µM). In short, it runs like this: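 Intracellular calcium fluorescence, read kinetically every second over 3 min, reports TRH-evoked signalling in HEK293 cells carrying TRHR. Test compounds were added 5 min ahead of a 1 nM TRH challenge.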

Assay [8] has the same target. The assay is described as follows: qHTS assay to identify small molecule agonists of the thyrotropin-releasing hormone receptor (TRHR) signaling pathway (AID 1346891; calls by dose curve; note: series mostly up to about 58 µM). The procedure, abridged:
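Screening of agonists relied on calcium signalling in HEK293 cells expressing human TRHR: dye loading 2 h at 37 °C preceded compound addition and a 3-min fluorescence time course.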

The nature of assay [9]: Human pregnane X receptor (PXR) small molecule agonists, qHTS cell viability counter screen (AID 1346977). Note: nearly all actives have a fitted effect of over 50% in size. Note: potency is the fitted concentration of half-maximal effect. In short, it runs like this: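 Tox21 qHTS format; PXR-Luc HepG2, 2,000/well, charcoal-stripped FBS 5%. Cpd exposure 24hr. Read: CellTiter-Fluor fluorescence, multiplexed with luciferase.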
Assay [10] in a line: Caspase-3/7 induction in HepG2 cells by small molecules, qHTS assay (AID 1346978). Note: nearly all actives have a fitted effect of over 15% in size. The procedure, abridged: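 Caspase-3/7 induction was measured by Caspase-Glo 3/7 luminescence (30 min, room temperature) after a 17 hr compound exposure of wild-type HepG2 cells seeded at 2,000 per well and pre-incubated 5 hr.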
Assay [11] can be described thus: Caspase-3/7 induction in CHO-K1 cells by small molecules, qHTS assay (AID 1346980). Note: nearly all actives have a fitted effect of over 15% in size. In short, it runs like this:
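Luminescent Caspase-Glo 3/7 read (30min, room temperature) quantified apoptosis induction. Cells were wild-type CHO-K1, treated with compound for 17hr at 37 C and 5% CO2.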

A short description of assay [12]: Caspase-3/7 induction in HepG2 cells by small molecules, qHTS cell viability counter screen (AID 1346981). Note: nearly all actives have a fitted effect of over 30% in size. Note: potency is the fitted concentration of half-maximal effect. In short, it runs like this:
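HepG2, WT, 2,000 cells/well; 5 hr pre-incubation 37 C/5% CO2; compound pin-transferred from DMSO; 16 hr exposure; CellTiter-Fluor, 1 hr; fluorescence read.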

Assay [13] deals with Nuclear receptor subfamily 1 group I member 2 (Homo sapiens) (UniProt O75469). The assay is described as follows: Human pregnane X receptor (PXR) small molecule agonists, qHTS assay (AID 1346982). Note: nearly all actives have a fitted effect of over 35% in size. Note: potency is the fitted concentration of half-maximal effect. The procedure, abridged: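 Luciferase signal from ONE-Glo (30 min, room temperature) measured activation of hPXR-driven CYP3A4 reporter expression in PXR-Luc HepG2 cells treated with compounds for 24 hr at 37 C.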

The nature of assay [14]: qHTS assay to identify small molecule antagonists of the TGF-beta/Smad signaling pathway - cell viability counter screen (AID 1346824). Note: nearly all actives have a fitted effect of over 50% in size. The procedure, abridged:
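Cytotoxicity counter-screen run in the same wells as the beta-lactamase Smad reporter read: CellTiter-Glo luminescence after 30 min at room temperature. HEK 293T SBE-bla cells had 5 hr compound exposure at 37 C with TGF-beta1 (0.25 ng/mL stock).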

Assay [15] can be described thus: qHTS assay to identify small molecule agonists of the TGF-beta/Smad signaling pathway - cell viability counter screen (AID 1346829). Note: top concentration of the series differs between compounds; nearly all actives have a fitted effect of over 45% in size. In short, it runs like this: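 In parallel with the Smad reporter read, viability of HEK 293T cells stably carrying SBE-bla is quantified by ATP luminescence following 5 hr compound treatment.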
The nature of assay [16]: Caspase-3/7 induction in CHO-K1 cells by small molecules, qHTS cell viability counter screen (AID 1346979). Note: nearly all actives have a fitted effect of over 35% in size. Note: potency is the fitted concentration of half-maximal effect. In short, it runs like this: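 CellTiter-Fluor viability check, qHTS format: wild-type CHO-K1, 16hr compound treatment, 1hr reagent incubation, fluorescence read.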
The target of assay [17] is Nuclear receptor subfamily 1 group I member 2 (Rattus norvegicus) (UniProt Q9R1A7). Description: Rat pregnane X receptor (rPXR) activation by small molecules, qHTS assay (AID 1346983). Note: nearly all actives have a fitted effect of over 20% in size. To be noted: rPXR luciferase reporter cells, One-Glo luminescence, 24 h; max activation: stronger effect = higher value. The procedure, abridged: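 Luminescent readout (One-Glo luciferase, 30 min room temperature) followed 24 hr compound treatment at 37 C of rPXR cells plated 2,000 per well and preincubated 5hr; qHTS format with compounds delivered in DMSO.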

For assay [18], the target named is Nuclear receptor subfamily 1 group I member 2 (Homo sapiens) (UniProt O75469). Description: CYP3A4 induction through human pregnane X receptor (PXR) by small molecules, qHTS assay (AID 1346984). Note: nearly all actives have a fitted effect of over 40% in size. The procedure, abridged:
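Luminescence readout: luciferase signal after One-Glo (30 min, room temperature), following 3 h at 37C with 3uM final Luciferin-IPA P450 substrate. Cells were DPX-2 (HepG2, PXR/CYP3A4-luc co-transfected) dosed for 24 h.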

The target is the same in assay [19]. Description: Human pregnane X receptor (PXR) activation by small molecules, qHTS assay (AID 1346985). Note: nearly all actives have a fitted effect of over 40% in size. The procedure, abridged:
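DPX-2 cells (HepG2 co-transfected with a PXR response element and a CYP3A4-promoter luciferase construct) were seeded at 2,000 per well, rested 5 hr at 37C, then exposed to DMSO-dissolved compounds for 24 hr. Activation was read as luciferase luminescence.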

Values without a mark were called inactive. Records with an inconclusive call do not appear. Activity calls are given as the source filed them. Unless noted, calls come from the whole dose curve; as a rule, active = well fitted curve in the direction sought with a large enough effect in the repeat runs; inconclusive = weak or mixed curves; inactive = no such curve, though single readings can be large; an effect the other way counts as inactive or inconclusive.
% is set by controls: 0 for no effect and ±100 for the full control effect.

Chain of Nuclear receptor subfamily 1 group I member 2 (Rattus norvegicus) (Q9R1A7 whole entry, looked up): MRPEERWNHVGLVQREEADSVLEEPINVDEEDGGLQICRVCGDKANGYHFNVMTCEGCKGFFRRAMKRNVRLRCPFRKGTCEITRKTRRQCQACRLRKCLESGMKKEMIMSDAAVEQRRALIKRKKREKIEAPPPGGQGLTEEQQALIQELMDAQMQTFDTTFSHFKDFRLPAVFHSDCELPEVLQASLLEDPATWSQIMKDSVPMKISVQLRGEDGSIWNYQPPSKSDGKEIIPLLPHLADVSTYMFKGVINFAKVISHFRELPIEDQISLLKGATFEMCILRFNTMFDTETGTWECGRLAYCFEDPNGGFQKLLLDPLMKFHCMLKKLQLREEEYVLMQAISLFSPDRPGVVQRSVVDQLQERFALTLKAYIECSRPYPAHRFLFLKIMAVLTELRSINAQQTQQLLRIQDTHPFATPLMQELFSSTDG
Chain of Progesterone receptor (Homo sapiens) (P06401 whole entry, looked up): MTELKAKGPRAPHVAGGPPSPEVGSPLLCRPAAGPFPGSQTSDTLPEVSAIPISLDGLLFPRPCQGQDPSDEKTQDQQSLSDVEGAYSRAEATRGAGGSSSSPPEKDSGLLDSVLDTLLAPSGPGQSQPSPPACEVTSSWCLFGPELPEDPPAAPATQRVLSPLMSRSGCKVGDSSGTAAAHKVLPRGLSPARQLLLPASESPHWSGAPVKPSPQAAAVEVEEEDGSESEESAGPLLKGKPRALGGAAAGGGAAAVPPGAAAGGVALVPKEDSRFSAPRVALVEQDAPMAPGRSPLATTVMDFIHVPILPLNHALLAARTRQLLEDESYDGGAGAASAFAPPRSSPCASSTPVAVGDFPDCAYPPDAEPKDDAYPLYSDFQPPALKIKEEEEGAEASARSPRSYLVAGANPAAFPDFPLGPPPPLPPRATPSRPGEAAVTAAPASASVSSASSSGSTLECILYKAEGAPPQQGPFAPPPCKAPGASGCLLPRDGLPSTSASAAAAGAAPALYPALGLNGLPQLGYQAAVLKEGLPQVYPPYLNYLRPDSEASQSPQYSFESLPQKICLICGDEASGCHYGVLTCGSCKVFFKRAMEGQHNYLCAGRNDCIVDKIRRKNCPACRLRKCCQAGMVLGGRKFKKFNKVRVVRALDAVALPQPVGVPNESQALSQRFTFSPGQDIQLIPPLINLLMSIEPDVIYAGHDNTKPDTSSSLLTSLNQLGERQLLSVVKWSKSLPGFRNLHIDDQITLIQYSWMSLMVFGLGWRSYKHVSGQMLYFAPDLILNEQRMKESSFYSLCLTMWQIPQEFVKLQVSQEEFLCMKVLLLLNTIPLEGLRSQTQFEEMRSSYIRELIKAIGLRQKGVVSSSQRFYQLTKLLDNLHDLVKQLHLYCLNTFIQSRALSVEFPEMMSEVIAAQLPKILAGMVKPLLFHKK
Chain of Nuclear receptor subfamily 1 group I member 2 (Homo sapiens) (O75469 whole entry, looked up): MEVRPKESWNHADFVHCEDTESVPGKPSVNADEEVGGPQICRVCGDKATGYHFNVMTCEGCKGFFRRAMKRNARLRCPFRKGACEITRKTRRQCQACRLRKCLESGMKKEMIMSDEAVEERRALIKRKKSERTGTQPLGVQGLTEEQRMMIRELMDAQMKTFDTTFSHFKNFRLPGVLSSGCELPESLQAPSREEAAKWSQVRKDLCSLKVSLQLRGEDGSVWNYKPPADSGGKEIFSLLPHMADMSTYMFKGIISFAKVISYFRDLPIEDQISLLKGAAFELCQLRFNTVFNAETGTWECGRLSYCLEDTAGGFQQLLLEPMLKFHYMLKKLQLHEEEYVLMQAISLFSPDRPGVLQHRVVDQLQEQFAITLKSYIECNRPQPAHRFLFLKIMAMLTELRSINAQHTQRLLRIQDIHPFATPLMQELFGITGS
Chain of Thyrotropin-releasing hormone receptor (Homo sapiens) (P34981 whole entry, looked up): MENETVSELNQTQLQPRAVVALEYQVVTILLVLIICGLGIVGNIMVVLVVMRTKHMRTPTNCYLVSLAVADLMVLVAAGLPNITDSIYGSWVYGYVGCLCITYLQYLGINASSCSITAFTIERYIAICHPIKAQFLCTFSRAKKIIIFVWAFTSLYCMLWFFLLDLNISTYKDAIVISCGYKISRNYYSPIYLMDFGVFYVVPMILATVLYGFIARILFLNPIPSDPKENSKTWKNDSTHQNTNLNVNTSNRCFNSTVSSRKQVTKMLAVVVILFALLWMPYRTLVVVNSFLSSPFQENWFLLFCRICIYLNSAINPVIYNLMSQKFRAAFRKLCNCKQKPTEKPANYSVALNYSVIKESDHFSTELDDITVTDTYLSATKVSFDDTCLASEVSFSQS

In the case of `CCN(CC)c1ccc(C(=C2C=CC(=[N+](CC)CC)C=C2)c2ccc(S(=O)(=O)O)cc2S(=O)(=O)[O-])cc1`, the Potency in assay [1] was 17.2 µM (active); in assay [4] it was 30.6 µM (active); in [5] it was 24.3 µM (active); in assay [9] it was 15.4 µM (active); in assay [12], 19.3 µM (active). For the same molecule, the Potency entry in [2], in assay [3], in [6], in assay [10] and in assay [13] was “inactive” each time. Further, the outcome in assay [7], in assay [8] and in assay [11] was inactive.
With `COc1ccc(-c2cc(C(F)F)nn2-c2ccc(S(N)(=O)=O)cc2)cc1F`, the Potency result in assay [1], in assay [2], in assay [5], in assay [15], in [9] and in [10] was “inactive” throughout. The Potency entry in assay [16], in assay [18] and in assay [19] was “inactive” throughout. Also, the result in assay [14], in assay [7], in assay [8] and in assay [11] was inactive. For the same molecule, the Potency in [13] is 15 µM (active). For the same molecule, the max activation in assay [17] was -1.2%.
As for `CCOC(=O)C(C)O` (configuration not stated), the Potency entry in assay [1], in assay [3], in assay [4], in [5], in [15] and in [6] was “inactive” in each case. Besides, the Potency entry in [9], in assay [10], in [12] and in assay [13] was “inactive” in each case. For the same molecule, the outcome in assay [14] and in assay [11] was inactive.
`COc1ccc(CCN(C)CCCN2CCc3cc(OC)c(OC)cc3CC2=O)cc1OC`: the Potency result in assay [1], in assay [2], in assay [3], in assay [4], in [5] and in [15] was “inactive” each time. Also, the Potency result in assay [6], in assay [9], in [10], in assay [16], in assay [12] and in assay [13] was “inactive” throughout. The Potency entry in assay [18] and in assay [19] was “inactive” throughout. For the same molecule, the call in assay [14], in assay [7], in [8] and in assay [11] was inactive. For the same molecule, the max activation in [17] is 3.44%.
For the molecule `COc1ccc(C(=O)NCc2ccc(OCCN(C)C)cc2)cc1OC`, the Potency entry in assay [1], in assay [2], in assay [3], in assay [4], in assay [5] and in [15] was “inactive” in each case. Also, the Potency result in assay [6], in assay [9], in assay [10], in assay [12], in [13] and in assay [18] was “inactive” each time. Also, the Potency entry in assay [19] was “inactive”. Besides, the molecule was classed as inactive in [7], in [8] and in assay [11]. For the same molecule, the max activation in [17] is -0.841%.
For the molecule `Cc1c(C2(c3cc(Br)c(O)c(Br)c3C)OS(=O)(=O)c3ccccc32)cc(Br)c(O)c1Br`, the Potency in assay [1] was 13.3 µM (active); in [4] it was 18.8 µM (active); in assay [9], 14.9 µM (active); in [12], 18.8 µM (active). For the same molecule, the Potency result in assay [2], in [15], in assay [6], in [10] and in assay [13] was “inactive” each time. The molecule was called inactive in assay [7], in assay [8] and in assay [11].
`C[C@@H]1[C@H](O)[C@@H](C)/C=C/C=C\C=C\C=C\C=C\C=C\C=C\[C@H](O[C@@H]2O[C@H](C)[C@@H](O)[C@H](N)[C@@H]2O)C[C@@H]2O[C@](O)(C[C@@H](O)C[C@@H](O)[C@H](O)CC[C@@H](O)C[C@@H](O)CC(=O)O[C@H]1C)C[C@H](O)[C@H]2C(=O)O` (stereo in doubt): the call in assay [14] and in assay [11] was inactive. For the same molecule, the Potency result in assay [10], in assay [18] and in [19] was “inactive” each time. Further, the values for the Potency in assay [16] and in assay [12] were 61.1 µM (active) and 48.6 µM (active), respectively. The max activation in [17] was 1.92%.
In the case of `CC(CO)(CO)C(=O)O`, the Potency entry in assay [1], in assay [4], in assay [5], in [15], in assay [6] and in [9] was “inactive” throughout. In addition, the Potency result in [10], in assay [16], in assay [12] and in assay [13] was “inactive” each time. For the same molecule, the call in assay [14] and in assay [11] was inactive.
In the case of `CCN(Cc1cccc(S(=O)(=O)O)c1)c1ccc(C(=C2C=CC(=[N+](CC)Cc3cccc(S(=O)(=O)O)c3)C=C2)c2ccc(O)cc2S(=O)(=O)[O-])cc1`, the results for the Potency in assay [1], in assay [9] and in [12] were 16.6 µM (active), 18.6 µM (active) and 16.6 µM (active), respectively. Also, the Potency result in [2], in [3], in [5], in [6] and in assay [10] was “inactive” each time. In addition, the result in assay [11] was inactive.
